{
  "source": "PubChem BioAssay AID2360",
  "about": "(The Scripps Research Institute Molecular Screening Center, 2010)",
  "note": "In all, about 1,900 compounds went through this assay and about 85 (4%) were called active.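 How the source made its calls: active means mean PP5 inhibition over triplicate wells above about 9.5% taken from the earlier PP1 screen (limit read from the data); inactive means the rest.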 Not all results are given here.",
  "data": [
    {"target": "Serine/threonine-protein phosphatase 5 (Homo sapiens) (UniProt P53041)", "sequence (P53041 whole entry, looked up)": "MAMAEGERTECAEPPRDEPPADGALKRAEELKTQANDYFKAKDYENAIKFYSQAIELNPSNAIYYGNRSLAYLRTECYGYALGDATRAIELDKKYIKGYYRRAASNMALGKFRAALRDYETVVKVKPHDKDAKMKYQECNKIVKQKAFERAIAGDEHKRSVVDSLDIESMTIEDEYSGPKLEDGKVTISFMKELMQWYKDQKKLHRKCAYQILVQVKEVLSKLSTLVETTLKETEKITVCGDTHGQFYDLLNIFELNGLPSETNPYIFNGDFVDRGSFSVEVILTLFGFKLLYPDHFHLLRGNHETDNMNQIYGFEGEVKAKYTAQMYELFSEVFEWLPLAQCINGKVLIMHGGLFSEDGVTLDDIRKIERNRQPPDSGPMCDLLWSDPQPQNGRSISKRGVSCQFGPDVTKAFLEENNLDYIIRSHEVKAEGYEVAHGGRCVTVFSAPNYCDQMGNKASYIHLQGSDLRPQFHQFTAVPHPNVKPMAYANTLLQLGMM", "assay": "PP5 phosphatase inhibition by PP1 hits, confirmation, counter-screen for PP1 inhibitor project, biochemical, fluorescence, triplicate (AID 2360)", "conditions": "purified PP5c, OMFP fluorescence; at 6.7 µM; hits give high values", "values": [
      {"smiles": "CCCOc1ccc(C2C(C(=O)c3ccc(C)o3)=C(O)C(=O)N2CCCn2ccnc2)cc1", "note": "(centres undefined)", "inhibition": "2.29% (inactive)"},
      {"smiles": "c1ccc(-c2nccc(-c3ccc(-n4cnc5ccccc54)cc3)n2)nc1", "inhibition": "3.84% (inactive)"},
      {"smiles": "CN(C(=O)COC(=O)c1cc(-c2ccco2)nc2ccccc12)C1CCS(=O)(=O)C1", "note": "(centres undefined)", "inhibition": "-3.35% (inactive)"},
      {"smiles": "O=[N+]([O-])c1ccccc1/C=N/n1c(COc2ccccc2)n[nH]c1=S", "inhibition": "-5.54% (inactive)"},
      {"smiles": "O=C(COC(=O)c1ccc(Oc2ccccc2)cc1)Nc1nnc(-c2ccccc2)o1", "inhibition": "-5.1% (inactive)"},
      {"smiles": "CS(=O)(=O)c1ccc2c(c1)SC1=NC(=O)/C(=C/c3ccco3)C(=N)N12", "inhibition": "-6.01% (inactive)"},
      {"smiles": "O=C(Nc1nnc(-c2ccccc2)o1)c1cc(-c2cccs2)nc2ccccc12", "inhibition": "-6.61% (inactive)"},
      {"smiles": "Cc1cc(N/N=C\\c2ccc(Br)cc2)nc(-n2nc(C)cc2C)n1", "inhibition": "-2.43% (inactive)"},
      {"smiles": "Oc1c(CN2CCN(c3ccc(F)cc3)CC2)cc(Cl)c2cccnc12", "inhibition": "2.27% (inactive)"},
      {"smiles": "COc1cnc(-c2ccccn2)nc1Oc1ccc(C(C)(C)C)cc1", "inhibition": "1.77% (inactive)"},
      {"smiles": "Cc1ccc(-c2cc(C(=O)Nc3nn[nH]n3)c3ccccc3n2)c(C)c1", "inhibition": "-5.88% (inactive)"},
      {"smiles": "CCCCn1c(SCc2ncc(-c3ccccc3)o2)nc2cc(S(N)(=O)=O)ccc21", "inhibition": "-3.7% (inactive)"},
      {"smiles": "CCCc1ccc(OCC(=O)NNC(=S)NC(=O)c2ccco2)cc1", "inhibition": "-5.19% (inactive)"},
      {"smiles": "O=C1C2N=NN(CC(=O)N3N=C(c4cccc5ccccc45)CC3c3ccccc3)C2C(=O)N1c1ccccc1", "note": "(centres undefined)", "inhibition": "-0.31% (inactive)"},
      {"smiles": "O=C(CSc1nnc(C2CC2)n1Cc1ccccc1)Nc1cccnc1Cl", "inhibition": "-2.71% (inactive)"},
      {"smiles": "C=C1c2c(Cl)ccc(O)c2C(O)=C2C(=O)[C@]3(O)C(O)=C(C(N)=O)C(=O)[C@@H](N(C)C)[C@@H]3[C@@H](O)C12", "note": "(some centres undefined)", "inhibition": "2.9% (inactive)"},
      {"smiles": "CN(C(=O)CN(CCO)CC(=O)N(C)C(C)(C)Cc1ccccc1)C(C)(C)Cc1ccccc1", "inhibition": "-8.53% (inactive)"},
      {"smiles": "COc1ccccc1NC(=O)CSc1nc2sc3c(c2c(=O)n1-c1ccccc1)CCN(C)C3", "inhibition": "-2.95% (inactive)"},
      {"smiles": "Oc1ccc(C2Nc3cccc4cccc(c34)N2)cc1", "inhibition": "8.12% (inactive)"},
      {"smiles": "Cc1ccc(-c2cc(C(=O)N/N=C/C=C/c3ccco3)c3ccccc3n2)cc1C", "inhibition": "2.19% (inactive)"},
      {"smiles": "Cc1ccc(OCC(=O)Nc2ccc(-c3nnc(-c4ccco4)o3)cc2)cc1", "inhibition": "-4.22% (inactive)"},
      {"smiles": "Cc1ccc2nc(N3C(=O)C(O)=C(C(=O)c4ccco4)C3c3cccc(O)c3)sc2c1", "note": "(centres undefined)", "inhibition": "-0.83% (inactive)"},
      {"smiles": "CCC(=C/c1sc2ccc3ccccc3c2[n+]1C)/C=C1\\Sc2ccc3ccccc3c2N1C", "inhibition": "0.84% (inactive)"},
      {"smiles": "CC(C)OC(=O)c1cc(NC(=O)C2C3CCC(O3)C2C(=O)O)cc(C(=O)OC(C)C)c1", "note": "(centres undefined)", "inhibition": "9.52% (inactive)"},
      {"smiles": "Cc1ccc(-n2nc3ccc(NC(=O)/C=C/c4ccco4)cc3n2)cc1C", "inhibition": "-6.55% (inactive)"},
      {"smiles": "CCCCCCCCCCOC(=O)Cn1c(COc2cccc(OC)c2)[n+](C)c2ccccc21", "inhibition": "3.6% (inactive)"},
      {"smiles": "Cc1ccc(C)c(Cn2nnc3c(=O)[nH]c(C(=O)Nc4ccc(F)cc4)nc32)c1", "inhibition": "-0.92% (inactive)"},
      {"smiles": "OCCNc1nc(Nc2ccc(Cl)c(Cl)c2)nc2ccccc12", "inhibition": "6.65% (inactive)"},
      {"smiles": "O=C(Nc1cccc(-c2nc3ccccc3[nH]2)c1)c1ccc(C(=O)Nc2cccc(-c3nc4ccccc4[nH]3)c2)cc1", "inhibition": "-2.5% (inactive)"},
      {"smiles": "O=C(/C=C/c1ccc(F)cc1)NC(=S)NNC(=O)c1cccnc1", "inhibition": "-1.96% (inactive)"},
      {"smiles": "C=CCn1c(=S)[nH]c2scc(-c3ccco3)c2c1=O", "inhibition": "1.52% (inactive)"},
      {"smiles": "CC1CCCCN1S(=O)(=O)c1ccc(C(=O)Nc2nnc(-c3cccs3)o2)cc1", "note": "(centres undefined)", "inhibition": "1.29% (inactive)"},
      {"smiles": "Nc1ccc2nc3c(=O)[nH]c(=S)[nH]c3nc2c1", "inhibition": "15% (active)"},
      {"smiles": "O=C1C(=O)N(CC2COc3ccccc3O2)c2ccccc21", "note": "(centres undefined)", "inhibition": "-2.89% (inactive)"},
      {"smiles": "CN1CCN(CCCNC(=O)c2ccc(/C=C3\\Oc4ccccc4N(Cc4ccc(Cl)cc4)C3=O)cc2)CC1", "inhibition": "0.17% (inactive)"},
      {"smiles": "N=c1n(Cc2ccc(Cl)cc2)c2ccccc2n1CC(O)c1ccco1", "note": "(centres undefined)", "inhibition": "-3.3% (inactive)"},
      {"smiles": "O=C(N/N=C/c1cc([N+](=O)[O-])ccc1O)/C(=C\\c1cccs1)NC(=O)c1ccccc1", "inhibition": "-3.51% (inactive)"},
      {"smiles": "CCn1c(SCC(=O)Nc2cc(C)ccc2C)nnc1-c1cnccn1", "inhibition": "-3.87% (inactive)"},
      {"smiles": "Oc1c(C(c2ccccn2)N2CCOCC2)ccc2cccnc12", "note": "(centres undefined)", "inhibition": "-0.03% (inactive)"}
    ]}
  ]
}
